The text below walks through data of PubChem BioAssay (NCATS).

Values joined by “and” are separate entries in the source; they are usually repeats but may differ in a detail not shown here. Identical values can stand only once. Inconclusive results are not listed. Active and inactive are the calls of the source. Calls follow the shape of the dose curve; as a rule, active = well fitted cell-killing curve with a large enough effect; inconclusive = small, poorly fitted or top-dose-only effect; inactive = flat fitted curve, though single readings scatter.
Potency is read from the fitted curve at half-maximal effect.

The nature of this assay: Cell Viability - N2a (AID 540). Also: nearly all actives have a fitted effect of over 45% in size.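 As to activity change, negative = cytotoxicity: plate controls were DMSO alone for no effect and tamoxifen control for full effect.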 To be noted: N2a mouse neuroblastoma cell viability; activity change, negative = cytotoxicity: at 92.2 µM (top of the series). The source says: NIH Chemical Genomics Center [NCGC]
NIH Molecular Libraries Screening Centers Network [MLSCN]
National Institutes of Environmental Health Sciences [NIEHS]
National Toxicology Program [NTP]
We have developed a 1536-well cell-based assay for quantitative high throughput screening (qHTS) against a number of cell lines to determine in vitro cytotoxicity of small molecules. This particular assay uses the N2a cell line which is derived from mouse neuroblastoma.
NCGC Assay Protocol Summary:
The CellTiter-Glo luminescent cell viability assay (Promega) is a homogeneous method to measure the number of viable cells in culture. The end point readout of this assay is based on quantitation of intracellular ATP, an indicator of metabolic activity, using the luciferase reaction. Luciferase catalyzes the oxidation of beetle Luciferin to oxyluciferin and light in the presence of ATP. The luminescent signal is proportional to amount of ATP present.
Using the CellTiter-Glo luminescent cell viability assay, the amount of cellular ATP was measured in the N2a cell line with complete culture medium following compound treatment for 40 hours. The assay was performed in opaque white Kalypsys 1536-well plates. In the screen, tamoxifen and doxorubicin were used as positive controls. Library compounds were measured for their ability to cause acute toxicity in the cell line, as reflected by a decrease in intracellular ATP levels, in a concentration-dependent manner. […] AC50 values were determined from concentration-response data modeled with the standard Hill equation.
qHTS protocol for CellTiter Glo N2a cellular assay
[Step] [Parameter] [Value] [Description]
1. Reagent; 5 uL; 1500 N2a cells/well
2. Time; 5 hr; 37 °C incubation
4. Controls; 23 nL; Tamoxifen 0.34 uM to 100 uM & Doxorubicin 0.02 nM to 100 uM
5. Time; 40 hr; 37 °C incubation
6. Reagent; 5 uL; CellTiter Glo reagent
7. Time; 20 min; Room Temperature
8. Detection; Luminescence; Viewlux plate reader
Keywords: cell viability, cytotoxicity, N2a cell line, luminescence, NTPHTS, NTPHTS_NCGC, NIEHS, EPA, DSSTox, MLSMR, MLSCN, NIH Roadmap, qHTS, NCGC
As for `NCCNCCNCCNCCN`, the activity change, negative = cytotoxicity was -2.82% (inactive).
As for `CCCCOC(=O)c1ccc(O)cc1`, the activity change, negative = cytotoxicity was 2.23% (inactive).
With `O=C1O[C@H]([C@@H](O)CO)C(O)=C1O`, the activity change, negative = cytotoxicity is 3.88% (inactive).
As to `Cc1c(O)cccc1C(=O)N[C@@H](CSc1ccccc1)[C@H](O)CN1C[C@H]2CCCC[C@H]2C[C@H]1C(=O)NC(C)(C)C`, the activity change, negative = cytotoxicity is -108% (active).
On to `CC12CCC(CC1)C(C)(C)O2`, for which the activity change, negative = cytotoxicity is -7.51% (inactive).
As for `Nc1ccc(S(=O)(=O)Nc2nccs2)cc1`, the activity change, negative = cytotoxicity is -2.29% (inactive).
Regarding `COc1ccccc1O`, the activity change, negative = cytotoxicity was 1.24% (inactive) and 7.3% (inactive) and 7.13% (inactive).
The same measure, in the same setting: as for `[Cl][In]([Cl])[Cl]`, the figure is -0.39% (inactive).
Take `CCCCCCCCCCCCOS(=O)(=O)O`: the activity change, negative = cytotoxicity was -3.87% (inactive) and -0.403% (inactive).
As for `Cc1cc(CC(=O)O)n(C)c1C(=O)c1ccc(Cl)cc1`, the activity change, negative = cytotoxicity is -9.12% (inactive).
Still for that read-out and setting: in the case of `Cc1cc2nc3c(=O)[nH]c(=O)nc-3n(C[C@H](O)[C@H](O)[C@H](O)CO)c2cc1C` it was 0.316% (inactive); in that of `CC1(C)[C@@H]2CC[C@@]1(C)C(=O)C2`, 2.78% (inactive).
Regarding `Oc1cccc(O)c1`, the activity change, negative = cytotoxicity is -7.46% (inactive).
Consider `NC(=O)N/N=C/c1ccc([N+](=O)[O-])o1`, for which the Potency is 31.6 µM (active).
`NCCNCCNCCN`: the activity change, negative = cytotoxicity is -20% (inactive).
